Screening data as filed in PubChem.
KLF5 inhibitor = kruppel-like factor 5 inhibition. DLD-1 KLF5 promoter-luciferase reporter, luminescence. inhibition, % at 5 µM. 290,000 tested, 0.23% active. AID 1700;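 active = inhibition above a per-plate limit of that plate's mean compound inhibition plus 3 SD, cut at about 60% in these data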;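 also: 0% = DMSO wells and 100% = LY294002 at 200 µM; higher means less KLF5 promoter-driven luciferase light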
CSC inhib = blocks cancer stem cells | cancer stem cell-like cells viability, luminescence | inhibition, % at 7.5 µM | 300,000 tested, 1.1% active | AID 2717; in the data active = inhibition above about 75%; inconclusive = no clear call, values can overlap the other calls; tested in HMLE shEcad cells
aSyn UTR inh = MLPCN primary screen, SNCA 5' untranslated region | alpha-synuclein 5'UTR reporter, inhibitor activity | 300,000 tested, 0.82% active | inhibition, % (tested at 7.5 µM); in the data active = inhibition above about 60%; inconclusive = no clear call, values can overlap the other calls;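 also: H4 neuroglioblastoma cells stably carrying SNCA 5'UTR luciferase fusion; 0% = DMSO wells and 100% = positive control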
SKKanGAS inh = inhibitors of SKKanGAS S. pyogenes growth in kanamycin (SK-promoter or general growth effect); BacTiter-Glo, 6 h; inhibition, % at 7.5 µM; 300,000 tested, 1.3% active;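 active = mean replicate score, as percent of positive control median, at least 50; inconclusive = mean below 50 but one replicate at or above 50; inactive = mean and every replicate below 50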;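 also: strain carries kanamycin resistance gene driven by streptokinase promoter and grows in 40 µg/ml kanamycin; loss of luminescence reflects streptokinase promoter inhibition or plain growth inhibition; 0% = median of DMSO wells and 100% = positive control at its reference dose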
IEC-6 tox = IEC-6 cytotoxicity, counter-screen for KLF5 inhibitors; luminescence viability; inhibition, % at 5 µM; 290,000 tested, 0.78% active; AID 1825; in the data active = inhibition above about 22%;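 also: 0% = plate median of test compound wells and 100% = cytotoxic reference compound wells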
Active calls of the source: *; ? = inconclusive; . = no result shown. Only some compounds are listed: those with a hit (about 3% of all), similar ones and a draw of the others.

SMILES | KLF5 inhibitor | CSC inhib | aSyn UTR inh | SKKanGAS inh | IEC-6 tox
CN(C)C(CNC(=S)Nc1ccc(F)cc1)c1cccnc1 (centres undefined) | 6 | -16 | -5 | -3 | 7
COc1ccc(-c2cc(C(=O)O)nc3ccc4ccccc4c23)cc1OC | -22 | 1 | -43 | 3 | 4
CN(C)CCCN(C(=O)CCc1ccccc1)c1nc2ccc(F)cc2s1 | -14 | . | -70 | -9 | -2
Cn1c(=N)n(CC(=O)c2ccccc2)c2ccccc21 | -41 | -3 | 90* | -3 | 10
O=C(CSc1nnc(-c2ccco2)o1)c1ccc[nH]1 | -94 | -7 | -158 | 2 | -5
COc1cc(/C=C/C(=O)OC2CC3CCC2(C)C3(C)C)ccc1O (centres undefined) | . | -7 | -59 | 61* | .
Cc1ccc2nc(-c3ccc(NS(=O)(=O)c4ccc(F)c(F)c4)cc3)sc2c1 | -185 | 103* | -124 | 76* | -4
CCn1c(-c2ccc(N)cc2)nc2ccccc21 | -19 | -9 | -18 | -4 | 3
CC1(C)CC(N2CCCC2)=CC(=[N+]2CCCC2)C1 | -8 | 18 | -24 | -6 | 16
CC(C)C[C@H](N)c1nnc(S(=O)(=O)Cc2ccc(F)cc2)o1 | 2 | 77* | -21 | -3 | -7
CC1=NN(c2ccccc2)C(=O)/C1=C\c1cc(C)n(-c2cccnc2)c1C | -4 | -16 | -12 | 4 | -2
Cc1ccc(Cl)cc1NC(=O)c1cc2ccccc2cc1O | -23 | 28 | 54 | 97* | -4
CSc1ncccc1C(=O)Nc1nc2ccc(Oc3ccccc3)cc2s1 | -18 | 78* | -31 | 48 | 4
O=C(/C=C/c1ccc(O)cc1)c1ccc(NC2=C(N3CCCCC3)C(=O)c3ccccc3C2=O)cc1 | 46 | 90* | -35 | 13 | -4
CSc1cccc(NC(=S)N(CCCN2CCCC2)Cc2cccn2Cc2ccc(Cl)cc2)c1 | -17 | 33 | -12 | -7 | 6
COc1ccc(S(=O)(=O)N2CCOC2CNC(=O)C(=O)NCc2ccccc2OC)cc1 (centres undefined) | -13 | 8 | 4 | 0 | 3
CCOc1ccc(NS(=O)(=O)c2cc(NC(=O)c3ccc(C)cc3)ccc2Cl)cc1 | 48 | 60 | 10 | 60* | 56*
CCOc1ccc(S(=O)(=O)N(C)c2ccc(OCC(=O)NCc3ccc(C(=O)OC)cc3)cc2)cc1 | -12 | -9 | 8 | -13 | -1
CCOc1ncccc1C(=O)OCC(=O)c1cccc(Br)c1 | -1 | -8 | 19 | 4 | -4
CN(C)c1nc(-c2ccccn2)nnc1-c1ccccc1 | 22 | -9 | 79* | 12 | 12
Cc1cccc(N2CCN(C(=O)C34CC5CC(CC(C5)C3)C4)CC2)c1C | -15 | 31 | 27 | 83* | -3
Cc1ccc(/C(=N\O)c2oc3c(C)c4oc(=O)cc(C)c4cc3c2C)cc1 | -58 | 105* | -1 | 36 | 2
CCCn1c(=O)c(C(=O)NC(C)c2ccccc2)c(O)c2ccccc21 (centres undefined) | -6 | 8 | -12 | -3 | 4
CCOC(=O)c1cnc2c(C)cc(C)cc2c1NCCCN1CCOCC1 | -32 | -3 | 1 | 13 | 9
CC1(C)CC2CC(C)(CN2C(=O)c2cc(-c3ccc(O)cc3)on2)C1 (centres undefined) | -4 | 87* | 4 | 34 | 3
SMILES | KLF5 inhibitor | CSC inhib | aSyn UTR inh | SKKanGAS inh | IEC-6 tox
O=c1c2cc(NC(=S)NCCCN3CCC(Cc4ccccc4)CC3)ccc2nc2n1CCCCC2 | -41 | 101* | 12 | 4 | 2
O=c1cc(O)c2c(=O)n(-c3ccccc3)c3ccccc3c2o1 | 1 | -9 | -6 | 102* | -4
CCCn1c(NC(=O)c2ccc(Cl)c(S(=O)(=O)N3CCCC3)c2)nc2ccccc21 | -18 | 38 | 40 | 92* | -1
COc1ccc(/C=C/C(=O)c2cc(F)ccc2OC(=O)c2ccccc2C)cc1OC | 68* | 49 | 82* | -15 | 88*
CC(C)CCCCCCNC(=S)Nc1ccc(S(=O)(=O)N2CCOCC2)cc1 | -13 | 91* | 32 | -8 | 3
CCOC(=O)c1c(N)sc(C(O)(C(F)(F)F)C(F)(F)F)c1-c1ccc(F)cc1 | -1 | 43 | 7 | 6 | -4
COc1ccc(C(=O)c2c(C(F)(F)F)oc3c2C(=O)c2ccccc2C3=O)cc1 | -13 | 106* | 109* | 97* | 13
O=C1NC(=Nc2cccnc2)S/C1=C\c1cccc(F)c1 | 5 | 21 | -17 | 45 | -5
CCOc1ccc2nc(N3C(=O)/C(=C/c4ccc(Cl)cc4)NC3=S)sc2c1 | -2 | . | -73 | 96* | -3
O=C1/C(=C/c2ccncc2)SC(=S)N1Cc1ccccc1 | -33 | 58 | 38 | 7 | -4
C/C(=N\NC(=O)c1ccc(NS(=O)(=O)c2cccs2)cc1)c1ccccn1 | -18 | 64 | 71* | 26 | -1
Cc1ccoc1C(=O)Nc1ccc(CC(=O)O)cc1 | 9 | 0 | 84* | 0 | 3
CCc1nnc(N/N=C/c2ccccc2F)n1N | 6 | -10 | -28 | 8 | 102*
COC(=O)c1sc(-c2ccc(C(C)(C)C)cc2)cc1NC(=O)CSCC(=O)O | -10 | 27 | -16 | 57* | -1
Oc1ccc(COCc2ccccc2)c2cccnc12 | -4 | 73 | ? | ? | 3
COc1ccc(C2=NOC(C)(c3nnc(Cc4ccccc4)o3)C2)cc1 (centres undefined) | . | -11 | 6 | -4 | .
CCOC(=O)N1CCN(Cc2nc3cc(NC(=O)CC)ccc3n2C)CC1 | -21 | -8 | -15 | -4 | -6
C=CCNC(=S)NNc1nc(Nc2ccccc2)nc(N2CCCCC2)n1 | -83 | -8 | -6 | 8 | 5
COc1cc2c(cc1NC(=O)Nc1ccc(C)cc1)oc1ccccc12 | -38 | 88* | -49 | 3 | -9
CCC(=O)c1cn(CC(=O)Nc2cccc(C)c2C)c2ccccc12 | -21 | -4 | 13 | 0 | 4
O=C(COc1ccccc1-c1ccccc1)N/N=C/c1cccc2ccccc12 | 5 | 95* | 75* | 44 | 12
Cc1nnn(C23CC4CC(CC(CC(=O)Nc5ccc(C)c(C)c5)(C4)C2)C3)n1 | -12 | -20 | 11 | -6 | -2
COc1cc(/C=N/NC(=O)Cc2csc(C)n2)ccc1OCC(C)C | 0 | 14 | 5 | 17 | 2
Cc1onc(-c2ccccc2Cl)c1C(=O)NCc1nnnn1-c1ccc(F)cc1 | . | 4 | 3 | 0 | .
Cc1ccc(C(=O)/C=C/Nc2ccccn2)cc1 | 15 | -1 | 75* | 12 | -2
Cc1cc(C)nc(NC(=O)Nc2ccc(F)cc2F)n1 | -112 | -8 | -112 | 12 | -9
CCn1cc(C(=O)NC(=S)Nc2ccccc2Br)cn1 | -72 | -6 | -51 | 51* | -3
Cc1ccc(CNC(=O)CNS(=O)(=O)c2ccc3nc(C)sc3c2)cc1 | -5 | -9 | 9 | -16 | 0
CC12CCC(C(=O)Nc3c(Cl)cccc3Cl)(C(Br)C1=O)C2(C)C (centres undefined) | -1 | 1 | 16 | 3 | -3
N#Cc1c(N)nc(Sc2ccc(Cl)cc2)c(C#N)c1-c1ccccc1Cl | -20 | 59 | -20 | 75* | -4
